Measurements reported in PubChem BioAssay AID485360 (National Center for Advancing Translational Sciences (NCATS), 2010).
“And” between values parts separate entries of the source, which are not always exact repeats. Equal entries are not always repeated. Screen size: about 230,000 compounds; about 1,500 (0.65%) were called active. Inconclusive results (about 3%) are left out. Calls follow the shape of the dose curve; as a rule, active = well fitted inhibition curve with a large enough effect; inconclusive = small, poorly fitted or top-dose-only effect; inactive = no such curve, though single readings can be large or run the other way. The sample as a whole holds a higher share of actives than the screen did. Where a structure was tested more than once in an assay, its records may differ in their call.

Biological target: Lethal(3)malignant brain tumor-like protein 1 (Homo sapiens) (UniProt Q9Y468)
Sequence (Q9Y468 whole entry, looked up): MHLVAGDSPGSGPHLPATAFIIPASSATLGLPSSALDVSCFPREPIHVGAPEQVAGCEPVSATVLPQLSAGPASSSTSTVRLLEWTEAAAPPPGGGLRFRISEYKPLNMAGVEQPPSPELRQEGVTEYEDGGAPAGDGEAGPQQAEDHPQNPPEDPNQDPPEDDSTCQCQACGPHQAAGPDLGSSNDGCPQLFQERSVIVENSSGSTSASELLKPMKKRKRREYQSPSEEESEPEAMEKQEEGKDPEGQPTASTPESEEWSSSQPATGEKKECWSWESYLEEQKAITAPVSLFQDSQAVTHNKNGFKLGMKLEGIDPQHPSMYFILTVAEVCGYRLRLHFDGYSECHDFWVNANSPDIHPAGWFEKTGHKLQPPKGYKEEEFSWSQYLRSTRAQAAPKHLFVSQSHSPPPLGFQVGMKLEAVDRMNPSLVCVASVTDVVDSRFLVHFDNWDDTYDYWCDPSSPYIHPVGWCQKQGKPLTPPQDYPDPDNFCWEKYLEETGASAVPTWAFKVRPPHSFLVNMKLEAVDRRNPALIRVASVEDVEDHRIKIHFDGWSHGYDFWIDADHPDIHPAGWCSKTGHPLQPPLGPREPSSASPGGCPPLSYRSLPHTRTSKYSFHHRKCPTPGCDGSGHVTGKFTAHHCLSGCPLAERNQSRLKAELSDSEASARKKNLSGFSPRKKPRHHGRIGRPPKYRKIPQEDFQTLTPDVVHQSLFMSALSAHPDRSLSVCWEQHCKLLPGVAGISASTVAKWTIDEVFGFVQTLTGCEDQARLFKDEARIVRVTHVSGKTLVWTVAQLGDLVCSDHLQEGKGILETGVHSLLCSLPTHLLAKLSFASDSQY
Experiment: qHTS Assay for the Inhibitors of L3MBTL1; also: nearly all actives have a fitted effect of over 60% in size
Details: AlphaScreen L3MBTL1–H3K9me1 peptide binding; series mostly up to 57.1 µM; activity, negative = inhibition: at the top concentration
Text: The histone code is comprised of many post-translational modifications that occur mainly in histone tail peptides. The identity and location of these marks are read by a variety of histone binding proteins that are emerging as important regulators of cellular differentiation and development and are increasingly being implicated in numerous disease states. Small molecule probes that disrupt the interaction between histone binding proteins and chromatin would enable a systematic chemical biology study of proteins that read the histone code and could potentially reveal new targets for drug discovery. However, no such small molecules are known. This dearth of quality molecular probes can largely be attributed to the novelty of the target class and the lack of screening assays. This proposal details the development of the first high-throughput screening assay for the discovery of inhibitors of methyl-lysine binding proteins and how it can be be used to initiate a full-scale discovery effort for antagonists of histone binding proteins. Specifically, this work focuses on an AlphaScreen(tm)-based HTS assay for Malignant Brain Tumor (MBT) domain-containing proteins, which bind to the lower methylation states of lysine residues present in histone tail peptides.
To each well, 2 uL of L3MBTL1 protein (final 50 nM) and 1 uL biotinylated histone peptide monomethylated at Lys9 [b-AHA-H3(1-15)K9me1] (final 75 nM) was added using a nanoliter dispenser. Formation of a protein-peptide complex proceeded at room temperature for 30 min. A Kalypsys pin-tool was employed to transfer 23 nL of library compound solution in DMSO to each well. Cefsulodin, found in a pilot screen of the LOPAC library to be a weak inhibitor of L3MBTL1 binding, was used as an intraplate control with a 16-point titration in duplicate. Following a 30 min incubation of the protein-peptide complex with compounds at room temperature, a mixture of 40 ug/mL each streptavidin-coated donor and nickel chelate acceptor AlphaScreen beads (final 10 ug/mL) was added in a 1 uL dispense for a final volume of 4 uL. Plates were incubated, protected from the light for 30 min at room temperature. Microplates were then be read on an EnVision multilabel plate reader using the 1,536 plate HTS AlphaScreen aperture (excitation time 80 ms, measurement time 240 ms).
% is scaled to controls: 0 for no effect and ±100 for the full control effect; potency is read from the fitted curve at half-maximal effect.

Structure (SMILES)	activity, negative = inhibition	Potency
O=C1N/C(=C/c2cccs2)C(=O)N1Cc1ccc(F)cc1	7.41% (inactive)	
O=C1CCCC(O)=C1N=Nc1ccc2ncsc2c1		25.1 µM (active)
Clc1cccc(CN2COc3c(cc(Cl)c4cccnc34)C2)c1	-15.3% (inactive)	
COCCNC(=O)Nc1ccc2nc(-c3ccco3)c(-c3ccco3)nc2c1		2.82 µM (active)
CN(C)C(=O)CCc1ccc2c3c([nH]c2c1)[C@]1(C)[C@@H](C(=O)N2CCCCC2)C[C@H](CC(=O)NCCC2=CCCCC2)C(=O)N1CC3	-2.71% (inactive)	
CCOC(=O)c1sc2nc(CSc3ccccc3)[nH]c(=O)c2c1C	6.68% (inactive)	
COc1ccccc1C(CNC(=O)c1cccc(NS(=O)(=O)c2ccc(Br)cc2)c1)N(C)C (stereo not given)	5.64% (inactive)	
COc1ccc(Cl)cc1NC(=O)CN(C)C(=O)c1cc2ccccc2cc1OC	-1.92% (inactive)	
Cc1occc1-c1nnc(SCC(=O)NC2(C#N)CCCC2)n1C	-3.03% (inactive)	
CC1CCCN(C(=O)c2cc(-c3ccco3)nc3ccccc23)C1 (stereo not given)	-0.376% (inactive)	
COC(=O)c1ccc2ccccc2c1OC1OC(CO)C(O)C(O)C1NC(C)=O (stereo not given)	4.66% (inactive)	
CCCCCC(=O)N1CCN(S(=O)(=O)c2ccc3c(c2)OCCCO3)CC1	4.12% (inactive)	
Cc1nn(Cc2ccccc2)c(C)c1C(=O)N1CCN(CC(=O)Nc2ccccc2Cl)CC1	4.62% (inactive)	
Cc1occc1C(=O)Nc1cccc(S(=O)(=O)N2CCOCC2)c1	-5.85% (inactive)	
Cc1ccc2c(c1)C1CN(C)CCC1N2S(=O)(=O)c1cccc(F)c1 (stereo not given)	-0.876% (inactive)	
Cc1sc2ncnc(N3CCC(C(=O)NNC(=O)c4ccc(F)cc4)CC3)c2c1C	4.79% (inactive)	
O=C(COC(=O)C1CCCO1)Nc1nc(-c2ccc(F)cc2)cs1 (stereo not given)	5.76% (inactive)	
Cc1ccnc(SCC(=O)Nc2cccc(S(=O)(=O)N3CCOCC3)c2)n1	-1.74% (inactive)	
O=C1N/C(=C/c2cccn2-c2ccccc2)C(=O)N1c1cccc(Cl)c1	6.45% (inactive)	
CC(OC(=O)c1ccc(S(=O)(=O)N2CCOCC2)cc1)c1ccccc1 (stereo not given)	11.6% (inactive)	
Cn1ccc(=Nc2ccc(NC(=O)c3ccc(N=c4ccn(C)c5ccc([N+](=O)[O-])cc45)cc3)cc2)cc1		25.1 µM (active)
Cc1ccc(C)n1C(Cc1ccccc1)C(=O)O (stereo not given)		5.62 µM (active)

Structure (SMILES)	activity, negative = inhibition	Potency
CCOc1ccccc1OCC(=O)Nc1ccccc1C(=O)NC1CC1	-6.53% (inactive)	
COC(=O)[C@]1(Cc2ccccc2)N[C@H](CN(C)S(=O)(=O)c2ccc(OC(F)(F)F)cc2)[C@@H]2C(=O)N(C)C(=O)[C@@H]21	-0.744% (inactive)	
CCOc1ccc(NC(=O)c2ccc(NC(=O)COC(=O)c3ccc(NC(=O)CC#N)cc3)cc2)cc1		1.58 µM (active)
Cc1nc(-c2ccc(F)cc2)c(CC(=O)Nc2cccc(S(=O)(=O)N3CCOCC3)c2)s1	-4.77% (inactive)	
CC1CCCCC1NCC(=O)Nc1ccccc1C(=O)Nc1ccccc1 (stereo not given)	11.2% (inactive)	
O=C(CN1CCN(c2ccccc2O)CC1)NC(=O)NCc1ccccc1	-7.24% (inactive)	
CCN(CC)S(=O)(=O)c1ccc(N2CCOCC2)c(NC(=O)C(C)Oc2ccc(F)cc2)c1 (stereo not given)	-4.04% (inactive)	
CN(C)c1ccc(C2N(C)C(=O)c3ccccc3N2C)cc1 (stereo not given)	-3.44% (inactive)	
Oc1ccc(/C=N/Nc2nc(-c3ccccc3F)nc3ccccc23)c(O)c1	-26.6% (inactive)	
Oc1ccc2ccccc2c1C=Nc1ccccc1	-9% (inactive)	
CCCCn1c(N)c(N(CC(C)C)C(=O)CN(C)S(=O)(=O)c2ccc(F)cc2)c(=O)[nH]c1=O	5.09% (inactive)	
CCc1nnc(NC(=O)/C=C/c2ccc(C)o2)s1	5.81% (inactive)	
Oc1c(CN2CCCC2)cc(COCc2ccccc2)c2cccnc12		inactive and 28.2 µM (active)
Cc1ccc(NC(=O)C(c2ccccc2)N2CCN(C(=O)c3ccco3)CC2)cc1 (stereo not given)	-8.06% (inactive)	
O=C(CC1N=C2c3ccccc3N=C(SCc3ccccc3Cl)N2C1=O)NCc1ccco1 (stereo not given)	-7.4% (inactive)	
CCOc1ccc(-n2c(O)c(/C=N/Nc3nnc(C)c(=O)[nH]3)c3ccccc3c2=O)cc1	-28% (inactive)	
CSC1=N/C(=C\C=C\c2cccs2)C(=O)S1		20 µM (active)
CCN(C(=O)Cc1nc(N)n[nH]1)C1(C(=O)Nc2ccccc2)CCCCC1		11.2 µM (active)
Cc1c(NC(=O)/C=C/C(=O)O)cccc1[N+](=O)[O-]	4.64% (inactive)	
Cc1cccc(N=C2NC(=O)/C(=C/c3cn(C)c4ccccc34)S2)c1	-12.5% (inactive)	
C1=C(N2CCOCC2)/C(=C/c2nc3ccccc3[nH]2)CC1		25.1 µM (active)
NC(=O)c1ccc(Nc2ccc3nonc3c2[N+](=O)[O-])cc1	2.69% (inactive)	

Structure (SMILES)	activity, negative = inhibition	Potency
CCN(CC(=O)NCc1ccc(F)cc1)S(=O)(=O)c1ccc(Cl)s1	11.7% (inactive)	
N#Cc1ccccc1CN1C(=O)S/C(=C/c2cccn2-c2cccc(C(=O)O)c2)C1=O		22.4 µM (active)
COc1ccc2c(CC(=O)NNC(=O)c3ccccc3F)coc2c1	1.74% (inactive)	
CC(Sc1ccccc1F)C(=O)Nc1cccc(S(=O)(=O)N2CCOCC2)c1 (stereo not given)	4.02% (inactive)	
COC(OC)c1ccnc(SCc2ccccc2Cl)n1	30.5% (inactive)	
CN(C)c1ccc(-n2cccc2/C=C2/SC(=Nc3ccc(F)cc3)NC2=O)cc1	-2.95% (inactive)	
O=C(N/N=C/C=C/c1ccco1)c1cccs1		31.6 µM (active)
Cn1c2ccccc2c(=O)c2c(=O)n(Cc3ccco3)c(COc3ccccc3)nc21		12.6 µM (active)
O=C(CSc1nc2ccccc2c(=O)n1-c1ccccc1F)N1CCOCC1	2.61% (inactive)	
CCCCOC(=O)Nc1nccs1		8.91 µM (active)
FC(F)(F)c1nc2ccccc2nc1N/N=C/c1ccc(Cl)cc1	-3.16% (inactive)	
CCC(C)N(C(=O)CSc1nnnn1-c1ccccc1OC)C1CCS(=O)(=O)C1 (stereo not given)	-0.112% (inactive)	
Cc1ccc2nc(-c3ccccc3)cc(C(=O)O)c2c1	-3.25% (inactive)	
CC(C)N(C(=O)CSc1nnc(NC2CC2)s1)c1ccccc1	2.8% (inactive)	
CC(=O)N1c2ccc(S(=O)(=O)N3CCCC(C(=O)Nc4ccc(C)cc4C)C3)cc2CC1C (stereo not given)	-1.87% (inactive)	
COc1ccc(S(=O)(=O)N2CCOC23CCN(S(=O)(=O)c2ccc([N+](=O)[O-])cc2)CC3)cc1	-11% (inactive)	
COc1ccc(/C=N/Nc2nc3ccccc3c(=O)[nH]2)cc1	4.78% (inactive)	
Cc1ccccc1NC(=O)CSC(=O)c1ccccc1	-7.88% (inactive)	
O=C(c1ccc(F)cc1)N1CCC(C(=O)N2CCN(S(=O)(=O)c3ccccc3Br)CC2)CC1	9.56% (inactive)	
O=C(NNS(=O)(=O)c1ccc(F)cc1)c1ccc([N+](=O)[O-])cc1Cl	1.2% (inactive)	
Cc1cc(C)cc(NS(=O)(=O)Cc2ccccc2)c1	0.725% (inactive)	
